Source: the supplement of paper PMC7156485
Where “and” joins values, the source holds several entries; their conditions need not be identical. Equal entries are not always repeated.

tested on: TDF; assay: H1.0 immunofluorescence intensity relative to DMSO (% of DMSO); higher = stronger H1.0 induction, active = 120 or more; conditions: concentration: 10 µM; 24 h
Procedure, shortened: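 Six fields per well were imaged at ×10 after the cells were fixed in 3.7% formaldehyde and stained with a rabbit anti-H1.0 antibody, an AlexaFluor 647 secondary and DAPI. The HCC1569 and TDF cells had been plated at 800 per well in 384-well plates (RPMI, 10% FBS) and treated in triplicate with compounds at 10 µM for 24 h at 37 °C. The values are the median of replicates of H1.0 nuclear intensity or cell number, as percent of the plate control. Smoothing for positional effects was applied to HCC1569 data.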
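Also: TDF is a line of transformed human dermal fibroblasts of mesenchymal origin.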

H1.0 immunofluorescence intensity, inactive:
CC1OC(Oc2c(-c3ccc(O)c(O)c3)oc3cc(O)cc(O)c3c2=O)C(O)C(O)C1O (stereo not given) [Quercitrin] 101
CCOC(=O)C1OC1C(=O)NC(CC(C)C)C(=O)NCCC(C)C (stereo not given) 101
CC(C)C(CO)Nc1nc(Nc2cccc(Cl)c2)c2ncn(C(C)C)c2n1 (stereo not given) 120
CC1CC2C(C(O)CC3(C)C2CCC3(O)C(=O)CO)C2(C)C=CC(=O)C=C12 (stereo not given) [Methylprednisolone] 88.6
CC(C)c1cccc(O)c(=O)c1 [Hinokitiol] 89.5
CC(C)C(CO)Nc1nc(Nc2cccc(Cl)c2)c2ncn(C(C)C)c2n1 (stereo not given) [Purvalanol A] 98.3
COC(C)(C)CCCC(C)CC=CC(C)=CC(=O)O (stereo not given) [Methoprene acid] 98
Nc1ccc(N2C(=O)c3ccccc3C2=O)c(Cl)c1 [N-(4-Amino-2-chlorophenyl)phthalimide] 94.3
CC(C)[N+]1(C)C2CCC1CC(OC(=O)C(CO)c1ccccc1)C2.[Br-] (stereo not given) [Ipratropium.Br] 91.5
O=C1Nc2cc(Br)ccc2C1=C1N=c2ccccc2=C1NO [GSK-3 Inhibitor IX] 112
C=C1C(=CC=C2CCCC3(C)C2CCC3C(C)C=CC(O)C2CC2)CC(O)CC1O (stereo not given) [Calcipotriene] 91.9
COc1cc(C2Oc3cc(C4Oc5cc(O)cc(O)c5C(=O)C4O)ccc3OC2CO)ccc1O (stereo not given) [Silybine] 95.9
CN(C)CCC=C1c2ccccc2COc2ccc(CC(=O)O)cc21 [Olopatadine] 90.3
Cc1cc(Cc2cc(C)cc(C(C)(C)C)c2O)c(O)c(C(C)(C)C)c1 96.7 and 99.5
O=S(=O)(O)C1CCNCC1 [Piperidine-4-sulphonic acid] 89
CC1CCc2c(N3CCC(O)CC3)c(F)cc3c(=O)c(C(=O)O)cn1c23 (stereo not given) [Nadifloxacin] 98.7
O=c1c(-c2ccc(F)cc2)c(-c2ccncc2)[nH]n1-c1ccc(Cl)cc1 [p38 MAP Kinase Inhibitor] 95.2
CCC1(c2ccccc2)NC(=O)N(C)C1=O (stereo not given) [Mephenytoin] 98.5
C[N+](C)(CCCCCC[N+](C)(C)CCCN1C(=O)c2cccc3cccc(c23)C1=O)CCCN1C(=O)c2cccc3cccc(c23)C1=O.[Br-].[Br-] 97.2
COc1cc(O)c(C(=O)C=Cc2ccccc2)c(OC)c1 [Flavokawain B] 93.6
CC(C(=O)O)c1ccc(CC2CCCC2=O)cc1 (stereo not given) [loxoprofen] 88.6
CCCCCC=CCC=CCC=CCC=CCCCC(=O)OC(CO)COC(=O)CCCCCCCCCCCCCCCCC (stereo not given) [1-Stearoyl-2-arachidonoyl-glycerol] 98.4
Cl.O=C(c1ccc(OCCN2CCCCC2)cc1)c1c(-c2ccc(O)cc2)sc2cc(O)ccc12 [Raloxifene hydrochloride] 109
COC(=O)C1C2CC3c4[nH]c5cc(OC)ccc5c4CCN3CC2CC(OC(=O)c2cc(OC)c(OC)c(OC)c2)C1OC (single isomer, unassigned; (-)) [(-)-Isoreserpine] 102
O=C(O)CCCC=CCC1C(O)CC(F)C1C=CC(O)C1Cc2ccccc2C1 (stereo not given) 91.9
CC(C)=CCCC(C)=CCCC(C)=CCCC(C)=CCCC(C)=CCCC(C)=CCCC(C)=CCCC(C)=CCCC(C)=CCO [Solanesol] 89.9
CCC(C(=O)C(C)C(O)C(C)CCc1ccc(C)c(O)c1C(=O)[O-])C1OC(CC)(C2CCC(O)(CC)C(C)O2)CC1C.[Na+] (stereo not given) [Lasalocid A] 105
CC1(COc2ccc(CC3SC(=O)NC3=O)cc2)CCCCC1 (stereo not given) [Ciglitizone] 96.5
CS(=O)(=O)CCNCc1nc(-c2ccc3ncnc(Nc4ccc(OCc5cccc(F)c5)c(Cl)c4)c3c2)cs1.Cl.Cl 99.4
Cl.c1ccc2nc(C3=NCCN3)ccc2c1 [BU224 hydrochloride] 95
